Measured values published in PubChem BioAssay AID652042 (Broad Institute, 2013).
Screen size: about 1,100 compounds; about 350 (32%) were called active. These entries were drawn from the full list. Measured potencies and affinities stand elsewhere. Unmarked numbers belong to inactive results. How the calls were made is not given here.

Experiment: viability loss in CEM21 cells – cell-based, CellTiter-Glo luminescence, cherry-picked, cytotoxicity control for viral fusion inhibitor project, dose response (AID 652042)
Conditions: CellTiter-Glo ATP luminescence, 24 h; series mostly up to 35 µM; activity change, negative = cytotoxicity: at the top concentration

SMILES	activity change, negative = cytotoxicity
O=C(NC1CCCCC1)C(c1ccc(Cl)cc1)N(C(=O)c1cnccn1)c1ccc2c(c1)OCO2 (configuration not stated)	-11.4%
COc1ccc(N2CCn3c2nc2c3c(=O)n(CCCc3ccccc3)c(=O)n2C)c(OC)c1	-7.02% [at 16 µM]
CCN1C(=O)[C@H]2[C@@H](c3ccc(C(F)(F)F)cc3)N[C@]3(CCCN(Cc4ccccc4)C3=O)[C@H]2C1=O	4.84%
CCC(C(=O)c1ccccc1)N(C(=O)c1ccccc1Cl)N1C(=O)C2C3C=CC(C3)C2C1=O (configuration not stated)	-9.04%
CC[C@@]1(C(=O)OC)N[C@H](CN(C)S(=O)(=O)c2ccc(-c3ccccc3)cc2)[C@@H]2C(=O)N(Cc3ccccc3)C(=O)[C@@H]21	-0.287%
O=C(Cc1ccc(Cl)cc1Cl)Nc1ccncc1	-8.97%
CCN(C[C@H]1N[C@@](CC)(C(=O)OC)[C@H]2C(=O)N(Cc3ccccc3)C(=O)[C@@H]12)C(=O)Nc1ccc(Cl)cc1	-25.8%
CCN(CC)C(=O)c1ncn2c1C(=O)NC[C@@H]2C	5.12%
CCc1ccc2[nH]c(=O)c(C(c3nnnn3Cc3ccc(OC)cc3)N3CCOCC3)cc2c1 (configuration not stated)	-0.785%
CCc1nnc(NC(=O)[C@@H](NC(=O)c2cccc(S(=O)(=O)N(CC)CC)c2)C(C)C)s1	0.838%
Cc1ccc(C(=O)Nc2cccc(C(=O)O)c2)cc1	-22.5%
COc1ccc(C2N(S(=O)(=O)c3ccc(C)cc3)CCN2S(=O)(=O)c2ccc(C)cc2)cc1	-2.09%
Cc1ccccc1S(=O)(=O)N1C[C@H]2[C@H]3C(=O)N(C4CCCCC4)C(=O)[C@H]3CC(=O)[C@H]2[C@@H]1c1ccc(Cl)cc1	-7.17%
O=C(NCc1cccnc1)c1c[nH]c2cc3c(cc2c1=O)OCCO3	-13.7%
CC[C@@]1(C(=O)OC)N[C@H](CN(C)C(=O)c2ccc(C(C)(C)C)cc2)[C@@H]2C(=O)N(Cc3ccccc3)C(=O)[C@@H]21	-13.2%
N#Cc1ccc(CSc2nnc(COc3ccccc3)n2-c2ccccc2)cc1	-4.88%
Cc1cc(C(=O)CN2C(=O)c3ccccc3S2(=O)=O)c(C)n1C(C)C	-3.53%
O=C(Nc1ccc(S(=O)(=O)N2CCN(Cc3ccccc3)CC2)cc1)c1cnccn1	-15.6%
O=C(Nc1nc(-c2ccc3c(c2)OCO3)cs1)c1ccncc1	-8.69%
Cc1ccc2c(CN3CCN(S(=O)(=O)c4ccc5c(c4)OCCO5)CC3)cc(=O)oc2c1C	-21.9%
Cc1ccc(N2C(=O)CC(c3ccsc3)C3=C2CC(C)(C)CC3=O)cc1 (configuration not stated)	-14.1%

SMILES	activity change, negative = cytotoxicity
CCN(CC)c1ncnc2ccc(Br)cc12	-3.25%
O=C(N/N=C/c1sc(N2CCOCC2)nc1-c1ccccc1)c1cccc(S(=O)(=O)N2CCOCC2)c1	-26.1%
O=S(=O)(Nc1nc2ccccc2nc1Nc1cccc(S(=O)(=O)N2CCCCC2)c1)c1ccccc1	-23.7%
CC(=O)OC1c2ccccc2C(=O)N1c1ccccc1C (configuration not stated)	3.07%
O=C1COc2ccc(-c3csc(=Nc4ccc(OC(F)F)cc4)n3CC3CCCO3)cc2N1 (configuration not stated)	-19.3%
COc1ccc(NC(=O)C2(C)CCN2Cc2ccccc2OC(F)F)cc1OC (configuration not stated)	-13.7%
CC1(C(=O)NCc2cccc3ccccc23)CCN1Cc1ccc(-c2ccccc2)o1 (configuration not stated)	-14.3%
CC(=O)C1=C(C)N(Cc2ccc(Cl)cc2)C(=S)NC1c1cccc(Br)c1 (configuration not stated)	-3.5%
CCCC#Cc1ccc2c(c1)O[C@@H](CN(C)S(=O)(=O)c1cccc(F)c1)[C@@H](C)CN([C@@H](C)CO)S2(=O)=O	-24.3%
C[C@H](CO)N1C[C@H](C)[C@H](CN(C)S(=O)(=O)c2cccs2)Oc2ccc(NC(=O)C3CCCCC3)cc2CC1=O	-7.83%
C[C@H](CO)N1C[C@H](C)[C@@H](CN(C)C(=O)NC2CCCCC2)Oc2c(cccc2N(C)C)C1=O	11.2%
CCCC#Cc1ccc2c(c1)O[C@@H](CN(C)S(=O)(=O)c1cccc(F)c1)[C@@H](C)CN([C@H](C)CO)S2(=O)=O	-13.9%
O=c1c2ccccc2nnn1CSc1nnc(COc2ccc(Cl)cc2)n1Cc1ccco1	5.32% [at 8 µM]
CC(NC(=O)c1ccccc1NC(=O)CN1CCc2ccccc2C1)c1ccccc1 (configuration not stated)	-3.62%
O=C(O)C[C@@H]1C=C[C@@H](NC(=O)Nc2ccccc2)[C@H](CO)O1	-0.862%
C[C@@H]1CN([C@@H](C)CO)C(=O)c2cccc(NS(=O)(=O)c3cccs3)c2O[C@@H]1CN(C)Cc1ccc(C(F)(F)F)cc1	-11.3%
O=C(O)C[C@@H]1C=C[C@H](NC(=O)Nc2ccccc2)[C@H](CO)O1	2.19%
C[C@H]1Cn2cnc(C(=O)N3CCN(c4ccccc4)CC3)c2C(=O)N1	-11.6%
C=C1CCN([C@@H](Cc2ccccc2)C(=O)Nc2ccc(OC)cc2)S(=O)(=O)c2ccccc21	-1.34%
O=C(Nc1nc(COc2ccccc2)cs1)C12CC3CC(CC(C3)C1)C2	-22.3%
COc1ccccc1NC(=O)N[C@@H]1CC[C@H](CC(=O)N[C@H](C)c2ccccc2)O[C@@H]1CO	-2.4%

SMILES	activity change, negative = cytotoxicity
CN1CCN(c2ccccc2NC(=O)C(Cc2ccccc2)n2cccc2)CC1 (configuration not stated)	-19.5%
CC(=O)c1ccc(S(=O)(=O)N2CCN(c3nc4c(C)c(C)ccc4cc3C#N)CC2)cc1	-12.4%
OCC[C@@H]1C[C@@H](O)[C@H](O)[C@]2(OCc3ccccc32)O1	-4.61%
COc1ccc(NC(=O)Nc2ccc3c(c2)C(=O)N([C@H](C)CO)C[C@H](C)[C@H](CN(C)Cc2ccncc2)OCCCC[C@H](C)O3)cc1	-6.02%
COc1ccccc1S(=O)(=O)Nc1ccc2c(c1)C(=O)N(C)C[C@@H](OC)[C@@H](C)CN[C@@H](C)CO2	0.329%
Cc1ccc2c(c1)[C@H]1[C@H](CO2)[C@H](c2ccccc2)[C@]2(C)C(=O)N(CC3CCCO3)CC(=O)N12 (some centres not stated)	-0.675%
CCOC(=O)C(C)Oc1cccc2c(=O)n(CC(=O)NCCc3ccc(OC)c(OC)c3)ccc12 (configuration not stated)	1.62%
COc1ccc(Cl)cc1NC(=O)CN(C)C(=O)CCCc1c[nH]c2ccccc12	-10.5%
CC(C)CN(C(=O)C(c1ccccc1)c1ccccc1)c1c(N)n(CC(C)C)c(=O)[nH]c1=O	1.59%
O=C(Nc1ccc(Cl)cc1)C1CCCN(C2=NS(=O)(=O)c3ccccc32)C1 (configuration not stated)	5.19% [at 16 µM]
CCS(=O)(=O)Nc1ccc2c(c1)C(=O)N(C)C[C@H](OC)[C@@H](C)CN(C(=O)C1CCC1)[C@H](C)CO2	2.63%
CCc1ccc(-c2cn3nc(C)c(C)nc3n2)cc1	-19.4%
COC(=O)[C@@]1(C)[C@H]2C(=O)N(Cc3ccccc3)C(=O)[C@H]2[C@H]2CN=C(SCC3CC3)N21	-4.08%
COc1ccc(NC(=O)Nc2ccc3c(c2)C(=O)N([C@H](C)CO)C[C@H](C)[C@H](CN(C)S(=O)(=O)c2ccc(OC)cc2)O3)cc1	-8.2%
C[C@@H]1CN([C@@H](C)CO)S(=O)(=O)c2ccc(-c3cccc(F)c3)cc2O[C@@H]1CN(C)S(=O)(=O)c1ccc(F)cc1	-23.9%
COc1ccc(S(=O)(=O)Nc2ccc3c(c2)CC(=O)N([C@@H](C)CO)C[C@H](C)[C@H](CN(C)S(=O)(=O)c2ccc(F)cc2)O3)cc1	-3.18%
COc1ccc(C(=O)C(C)N(C(=O)c2ccc(Cl)cc2Cl)N2C(=O)C3C4C=CC(C4)C3C2=O)cc1 (configuration not stated)	-14%
COc1ccc(Cn2nnnc2C(c2cc3cc(C)cc(C)c3[nH]c2=O)N2CCOCC2)cc1 (configuration not stated)	1.27%
O=C(N(c1ccccn1)c1ccccn1)C12CC3CC(CC(Cl)(C3)C1)C2	-0.057%
COC(=O)[C@@]1(Cc2ccc(F)cc2)[C@H]2c3cc(C(=O)N(C)C)n(CCO)c3C[C@H]2CN1C(=O)c1ccccc1	4.85%
COC(=O)C1CCN(C(=O)COC(=O)c2cc(S(=O)(=O)N3CCOCC3)ccc2C)CC1	2.66%

SMILES	activity change, negative = cytotoxicity
O=C(CCCOc1ccc(Cl)cc1Cl)Nc1cc(S(=O)(=O)N2CCOCC2)ccc1N1CCOCC1	-10.9%
O=C(COC(=O)c1cc(S(=O)(=O)N2CCOCC2)ccc1O)NCc1ccc2c(c1)OCO2	7.4%
Cc1cc(Cl)ccc1OCCCC(=O)Nc1cc(S(=O)(=O)N2CCOCC2)ccc1N1CCOCC1	-2.78%
CC(C)(C)C1CCc2onc(C(=O)NCc3ccc(F)cc3)c2C1 (configuration not stated)	-14.6%
Cn1c(=O)[nH]c2cc3ccccc3cc21	-6.26%
N#Cc1ccc(CN2CCN(C(=O)CNC(=O)Cc3cccc4ccccc34)CC2)cc1	-15.3%
CCCCNC(=O)C[C@H]1C[C@@]2(C(=O)OC)C(=C[C@H](C(C)(C)C)O[C@@H]2C)N(Cc2ccc3c(c2)OCO3)C1=O	-9.67%
C=C(C)CN(CC)c1nc(N)c2c(N)nc3c(c2c1C#N)CC(=O)N3C12CC3CC(CC(C3)C1)C2	-28.7%
CN(C[C@H](Cc1ccccc1)N(C[C@H](Cc1ccccc1)N(CC1(c2ccccc2)CC1)N=O)N=O)N=O	-8.9%
COc1ccc2ncn(-c3ccccc3)c2c1	-2.1%
COC(=O)[C@@]1(C)[C@H]2C(=O)N(Cc3ccccc3)C(=O)[C@H]2[C@H]2CN=C(SCc3ccccc3)N21	-3.46%
CCOc1ccc2c(c1)-c1c(ssc1=S)C(C)(C)N2C(=O)c1ccco1	-29.3%
CCn1c(COc2ccc(Cl)cc2)nnc1SCc1nc2ccccc2[nH]1	-21.6%
COCCN(C(=O)COC(=O)C12CC3CC(CC(Cl)(C3)C1)C2)c1c(N)n(Cc2ccccc2)c(=O)[nH]c1=O	5.3% [at 16 µM]
COCCCN(C(=S)NC(=O)C12CC3CC(CC(C3)C1)C2)c1c(N)n(Cc2ccccc2)c(=O)[nH]c1=O	6.22%
CCOc1ccccc1C(=O)NCC(=O)NNC(=O)CN(C)S(=O)(=O)c1ccc(Cl)cc1	-8.4%
Cc1cc(C)nc(/N=C(\N)Nc2ccc(CC(=O)OC(C)C)cc2)n1	-16.5%
CCCC[C@H](CN(N=O)[C@@H](Cc1ccccc1)CN(C)N=O)N(CCc1ccccc1)N=O	-7.7%
CN(C(=O)c1cccc(NC(=O)Cc2cccc(NC(=O)C3CCCN(C(=O)C4CCC4)C3)c2)c1)C1CCC1 (configuration not stated)	-1.65%
